# Screens from PubChem.
# GLP-1R inv ag: inverse agonists of human GLP-1 receptor; P43220; HEK293 GLP-1R CRE-luciferase, luminescence, 24 h; GLP-1R form is constitutively active; Potency, µM (doses to about 38.3 µM), for the others: at the highest dose activity change, negative = inhibition, actives largely listed as inhibitors; 410,000 tested, 1.6% active; AID 624417; also: % is scaled to controls: 0 for no effect and ±100 for the full control effect; nearly all actives have a fitted effect of over 55% in size
# Target sequence (P43220 whole entry, looked up): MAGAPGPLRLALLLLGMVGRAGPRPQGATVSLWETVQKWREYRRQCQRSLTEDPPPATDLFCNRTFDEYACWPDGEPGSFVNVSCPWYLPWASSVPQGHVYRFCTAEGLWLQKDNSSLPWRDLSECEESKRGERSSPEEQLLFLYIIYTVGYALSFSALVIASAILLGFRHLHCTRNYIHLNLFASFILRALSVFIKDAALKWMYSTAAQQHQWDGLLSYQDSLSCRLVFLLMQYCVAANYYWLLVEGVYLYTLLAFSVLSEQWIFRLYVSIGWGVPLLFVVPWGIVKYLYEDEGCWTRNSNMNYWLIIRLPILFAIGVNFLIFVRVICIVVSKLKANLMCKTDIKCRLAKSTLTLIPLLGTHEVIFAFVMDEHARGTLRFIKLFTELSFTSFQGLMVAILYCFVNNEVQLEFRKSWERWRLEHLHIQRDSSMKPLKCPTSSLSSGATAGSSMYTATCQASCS
#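 Inverse agonism was detected as reduced cAMP-driven luciferase luminescence after 24 h compound treatment. The cells were HEK293 clones expressing constitutively active human GLP-1R with the reporter. Reporter-only and GPR119 cell lines served as counterscreen controls.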
# GLP1R ag: activates the human GLP-1 receptor. 380,000 tested, 0.007% active. Potency, µM (top dose mostly 45.6 µM), for the others: at the highest dose activation, actives largely listed as activators. P43220. AID 624172. HEK293 GLP-1R CRE-luciferase, luminescence, 4-6 h; cells express a hypersensitive GLP-1R form; also: % of control where 0% means no effect
# GLP1R cytotox: cytotoxic in the GLP-1 receptor inverse agonist counter-screen; Potency, µM (highest dose often 38.3 µM), without a hit: at the highest dose activity change, negative = inhibition, most hits filed as inhibitors; 410,000 tested, 0.13% active; HEK293 cAMP-luciferase reporter cells, luminescence, 24 h;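 also: loss of luciferase light is scored as toxicity; % is scaled to controls: 0 for no effect and ±100 for the full control effect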
#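 A 23 nL compound transfer followed 12 hours of cell culture at 37 deg C; exposure then lasted 24 hr. Luciferase assay detection reagent was dispensed and plates read for luminescence after a 12 min room-temperature wait.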
# PTHR1 agonist: PTHR1 (human) receptor agonism; HEK293 GP2 PTHR1 cells, GloSensor cAMP luminescence, 1 h; Potency, µM (top dose mostly 115 µM), for the others: at the top dose activation, usual class: activators; 410,000 tested, 0.075% active; also: nearly all actives have a fitted effect of over 55% in size
#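 HEK-293-derived GP2 cells expressing PTHR1 and a GloSensor cAMP reporter, 3,000/well, plated overnight, given luciferin plus IBMX (each 0.5 mM as added) for 1 h at 37 °C, then compound for 1 h at 37 °C. Luminescence was read after 15 min at room temperature.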
# * = called active by the depositor; i = inactive; ? = inconclusive; / = not tested or not shown; [ ] = remark or other dose. Only some compounds are listed: those with a hit (about 1.7% of all), similar ones and a draw of the others. Calls follow the shape of the dose curve; as a rule, active = well fitted curve in the direction sought with a large enough effect; inconclusive = small, poorly fitted or top-dose-only effect, or another doubt; inactive = no such curve, though single readings can be large; an effect the other way counts as inactive or inconclusive. Potency is read from the fitted curve at half-maximal effect.
SMILES,GLP-1R inv ag,GLP1R ag,GLP1R cytotox,PTHR1 agonist
Oc1ccc2ccccc2c1N=Nc1ccccc1F,16.3%,1.3%,-12.1%,i
CC1=C(C(=O)OC2CCCC2)C(c2coc3ccccc3c2=O)C2=C(CC(C)(C)CC2=O)N1 (stereo not given),2.51µM*,14.8%,-8.3%,-51.8%
CCCc1nc2ccccc2n1CCc1ccccc1,10µM*,10.1%,-10.0%,i
CCN1CCN(c2cc(C)c3cc(NC(=S)NCCCN4CCc5ccccc5C4)ccc3n2)CC1,?,17.9%,?,i
CC1=CC(C)(C)n2c(O)c(N=NC(N)=S)c3c(C)ccc1c32,-5.8%,0.2%,7.0%[1.53 µM],-34.0%
Cc1cc(N2CCN(C)CC2)nc2ccc(NC(=S)N3CCN(c4ccc(F)cc4)CC3)cc12,?,-0.1%,?,i
CN(Cc1ccccc1)CC(O)COc1ccc(CNCc2ccc(Cl)s2)cc1 (stereo not given),4.47µM*,26.5%,-32.7%,i
CN1CCC(N(Cc2cccs2)c2ccccc2)CC1,/,2.0%,/,/
CCOc1ccc(C(=O)Nc2nnc(SCC(=O)NCC3CCCO3)s2)cc1 (stereo not given),2µM*,-5.0%,13.5%,-16.9%
Cc1cccc(NC(=O)CSc2nnc(-c3cc(C)n(-c4ccccc4)c3C)o2)c1C,?,1.8%,-7.0%,-7.5%[57.5 µM]
COc1ccc(C(=O)NC(C)C2CC3CCC2C3)c(OC)c1 (stereo not given),10µM*,-1.5%,3.2%,i
CCOc1cccc(C(=O)Nc2ccc(-c3nc4ncccc4o3)cc2C)c1,-16.3%,/,-11.9%,-69.4%
C(=N\N1CCN(C2c3ccccc3-c3ccccc32)CC1)/c1cccnc1,11.2µM*,4.1%,-20.7%,-5.4%
CN1CCN(NC(=O)c2cn(-c3ccccc3)nc2-c2cccs2)CC1,-19.6%,9.2%,1.1%,-5.3%
O=C(Nc1ccc(Cn2cccn2)cc1)c1ccc(COc2cccc(Br)c2)cc1,5.01µM*,0.5%,-3.3%,-46.8%[57.5 µM]
c1ccc2cc(CSCc3nc4ccccc4[nH]3)ccc2c1,10µM*,-2.3%,?,-17.0%
O=C(Nc1ccc2c(c1)N(S(=O)(=O)c1cccs1)CCC2)c1c(F)cccc1Cl,7.94µM*,-7.3%,-3.0%,-32.9%
CCOc1ccc(NC(=O)NC23CC4CC(CC(C4)C2)C3)cc1,2.51µM*,8.8%,-8.1%,-91.6%
CCc1ccccc1N1CSC2=C(C#N)C(c3cc(OC)c(OC)cc3OC)CC(=O)N2C1 (stereo not given),3.4%,11.2%,-0.5%,1.58µM*
Cc1nc(-c2ccc(Cl)cc2)sc1CCNC(=O)c1ccco1,7.4%,/,0.0%,i
CCCCC(=O)N(C)c1c(CC)nc2c(OCc3ccccc3C)cccn12,11.2µM*,9.4%,5.9%,-7.7%
COc1ccc2c(c1)c1c(c(=O)n(-c3ccc(F)c(Cl)c3)c(=O)n1Cc1ccccc1C)n2C,10.7%,-1.1%,-0.5%,-0.6%
Cc1ccc(-n2c(C)cc(/C=N/NC(=O)CN(c3ccc(C)cc3C)S(C)(=O)=O)c2C)cc1,10µM*,-16.0%,-17.5%,15.5%
Cc1cc(N2CCN(Cc3nc(-c4ccc(F)cc4)oc3C)CC2)cc(C)n1,4.47µM*,8.6%,-25.5%,i
O=C1SC(SCc2ccccc2)=N/C1=C\c1ccco1,1.1%,4.1%,9.2%,0.316µM*
SMILES,GLP-1R inv ag,GLP1R ag,GLP1R cytotox,PTHR1 agonist
CC(/C=N/NC(=O)c1nnn(-c2nonc2N)c1CN(C)C)=C\c1ccco1,9.3%,-1.0%,-1.3%,0.0%
NC(N)=NCCCC(N)C(=O)O (stereo not given),/,-3.8%,/,/
COC(=O)c1ccc(NC(=O)CCc2c(C)nn(-c3ccc(N4CCCCC4)nn3)c2C)cc1,1.9%,/,3.6%,-11.0%
Cc1ccccc1OCCN1CCC(Cc2ccccc2)CC1,8.91µM*,3.9%,-18.7%,i
Cc1ccc(C2c3[nH]c4ccccc4c3CCN2C(=O)c2ccc(N(C)C)cc2)cc1 (stereo not given),?,/,-6.5%,-1.9%
O=C1NN=C(c2ccccc2)CC1c1ccc(Cl)cc1Cl (stereo not given),7.94µM*,12.2%,-7.1%,i
COc1cc(Cl)c(C)cc1NCC(=O)Nc1cccc(S(=O)(=O)N2CCCC2)c1,8.91µM*,-5.4%,-15.4%,-51.3%
CCC(=O)C(Cc1ccccc1)(Cc1ccccc1)CC(C)N(C)C (stereo not given),/,5.8%[96 µM],/,/
Cc1occc1-c1nnc(SCC(=O)Nc2ccccc2)n1CCc1ccccc1,11.2µM*,0.9%,-14.4%,i
O=C(Nc1ccc(S(=O)(=O)N2CCCC2)cc1)Nc1ccc(F)cc1F,?,7.6%,-15.6%,-27.7%
Cc1cc(NC(=O)Nc2nc3c(s2)CCCCCC3)ccc1Br,9.5%,/,-1.3%,i
CCC1=Nc2cc(C(=O)NC3CCCC3)ccc2Sc2ccc(Cl)cc21,?,/,?,12.2%
Clc1ccc(CSc2nnc(-c3ccc4c(c3)OCO4)o2)cc1,-23.5%,-17.3%,-7.9%,-18.0%
CCc1nn2cc(-c3ccccc3)nc2s1,5.62µM*,-14.8%,-5.4%,-25.9%
CCc1nc2ccccc2n1CCCCOc1ccc(C)cc1,10µM*,/,8.1%,-30.7%
CSc1cccc(-n2nnc(-c3nsc(NC(=O)c4cccs4)n3)c2C)c1,5.2%,/,-5.8%,-47.9%
COc1ccc(Cn2c(C3CCCCC3)nc3c(c(=O)c4ccccc4n3C)c2=O)cc1,-17.8%,1.5%,-20.7%,-38.3%
O=C(C1COc2ccccc2O1)N1CCN(Cc2ccc(Br)cc2F)CC1 (stereo not given),11.2µM*,6.7%,6.6%,-92.1%
COc1ccc2cc1Oc1ccc(cc1)C[C@H]1c3c(cc(OC)c4c3Oc3c(ccc5c3[C@H](C2)N(C)CC5)O4)CCN1C,2.5%,8.8%,0.4%,i
Cc1nn(-c2ccc(N3CCCCC3)nn2)c(C)c1CCC(=O)NCc1ccc(Cl)cc1,9.6%,/,0.3%,-87.8%
Fc1ccccc1NC(=S)N/N=C/c1ccccc1Br,?,13.4%,5.62µM*,-5.5%
CCOc1ccccc1C(=O)NC1CC2CCCC(C1)N2Cc1nnnn1Cc1ccco1 (stereo not given),?,6.9%,-3.8%,i
COc1ccc(CCNC(=O)c2cc(S(=O)(=O)N3CCCCC3)ccc2Cl)cc1,8.91µM*,6.9%,19.8%,-23.2%
COc1ccc(NC(=O)C2CCCN(S(=O)(=O)c3cccs3)C2)cc1OC (stereo not given),-6.1%,2.7%,-5.0%,?
CC1(C)Cc2c(cnn2-c2ccccc2)C(=O)/C1=N\NC(=O)c1ccccc1O,11.2µM*,-12.1%,-26.6%,-26.6%[57.5 µM]
CC(C)(C)c1ccc(C2CC2C(=O)N/N=C\c2ccc[nH]2)cc1 (stereo not given),1.12µM*,10.9%,?,-29.3%
